Test results as given in PubChem BioAssay AID652054 (National Center for Advancing Translational Sciences (NCATS), 2013).
The whole screen tested about 360,000 compounds, of which about 9,100 (2.5%) were called active. About 4% were inconclusive and are not listed. The full list was thinned out, with actives kept by preference. Unmarked numbers belong to inactive results. No stated cut-off is given here; in the data, active means max response below about -50%; inconclusive means no clear call, values can overlap the other calls; inactive means above that.

Molecular target: D(3) dopamine receptor (Homo sapiens) (UniProt P35462)
Sequence (P35462 whole entry, looked up): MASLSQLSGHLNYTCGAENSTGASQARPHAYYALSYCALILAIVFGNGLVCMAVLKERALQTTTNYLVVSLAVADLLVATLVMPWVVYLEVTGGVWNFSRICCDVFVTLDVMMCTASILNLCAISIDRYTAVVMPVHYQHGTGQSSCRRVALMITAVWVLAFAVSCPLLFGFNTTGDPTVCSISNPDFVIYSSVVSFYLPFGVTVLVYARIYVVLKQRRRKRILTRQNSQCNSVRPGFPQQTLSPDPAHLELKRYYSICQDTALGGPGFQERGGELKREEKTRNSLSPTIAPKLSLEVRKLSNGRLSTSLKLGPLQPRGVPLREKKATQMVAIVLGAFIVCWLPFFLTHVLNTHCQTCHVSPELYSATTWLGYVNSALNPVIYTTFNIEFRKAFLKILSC
Experiment: qHTS of D3 Dopamine Receptor Antagonist: qHTS
Conditions: D3R cells, DiscoveRx beta-arrestin luminescence, antagonist mode; stronger effect = lower value
How it was run: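 Cells expressing the human receptor were seeded at 1500 cells/well, incubated overnight at 37 degrees C in 5% CO2, then exposed to library compounds with dopamine controls for 90 minutes at 37 degrees C before luminescent detection.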
On the % scale 0 is the no-effect control and ±100 the full control effect.

Row | Structure (SMILES) | max response, negative = inhibition
1 | Cc1cc(N/N=C\c2ccc(Br)cc2)nc(-n2nc(C)cc2C)n1 | -54.3% (active)
2 | CCc1nc2c(OCC(N)=O)cccn2c1N(C)C(=O)c1ccc(OC)cc1 | 0%
3 | Cc1cccc(N(CC(O)CN(C)C)S(=O)(=O)c2ccccc2)c1 (stereo not given) | 0.407%
4 | CCCNC(=O)c1cc(C2CCCCN2S(=O)(=O)c2ccc(C#N)cc2)on1 (stereo not given) | 15.7%
5 | CCCNC(=O)C1(C)CCN1C(=O)C1(c2ccccc2)CC1 (stereo not given) | -7.67%
6 | CCc1oc(-c2ccc(OC)cc2)c(C(=O)OCCCCCO)c1C(C)OCCO (stereo not given) | 14.5%
7 | Clc1ccc(-n2nnnc2-c2cnc(-c3ccccn3)nc2-c2cccs2)cc1 | -60.1% (active)
8 | CC1Cc2ccccc2N1S(=O)(=O)c1cccc(C(=O)NCC(c2ccco2)N2CCCC2)c1 (stereo not given) | -17.2%
9 | O=C(CSc1cccc[n+]1[O-])c1ccc(Cl)cc1 | -3.66%
10 | CN(C)CCNC(=O)c1cccc(-c2cnc3c(NC=O)cc(-c4cccc(C(F)(F)F)c4)cn23)c1 | 0%
11 | CC(=O)c1cccc(-c2cnc3c(NC=O)cc(-c4ccc(N5CCN(C)CC5)cc4)cn23)c1 | 13.5%
12 | C[C@@H]1CN([C@@H](C)CO)C(=O)c2cc(Br)cnc2O[C@H]1CN(C)Cc1ccc(-c2ccccc2)cc1 | 24.5%
13 | Cc1cc(C)nc(N(C#N)CC(=O)Nc2ccccc2)n1 | -15.5%
14 | CCCc1nc2c3ccccc3ccn2c1Cc1ccccc1C(F)(F)F | -26.6%
15 | C=CCn1c2c(c3ccccc31)CCC2 | -10.5%
16 | CC1CCc2sc(C(=O)NCC(c3ccco3)N3CCCCC3)cc2C1 (stereo not given) | -82.1% (active)
17 | COc1ccc(/C=N/N=C/c2c[nH]c(=O)c(C#N)c2Nc2ccccc2)cc1 | 23.9%
18 | Cc1ccn2cc(C(=O)NC3CCN(Cc4ccccc4)CC3)nc2c1 | -65.2% (active)
19 | CCN(CC)CCN(C(=O)c1cc(Cl)sc1Cl)c1nc2cc3c(cc2s1)OCO3 | -11.6%
20 | O=[N+]([O-])c1ccccc1/C=C/CN1CCCC(CO)C1 (stereo not given) | -76% (active)
21 | Cc1ccc(NC(=O)CCC(=O)N/N=C/c2ccco2)c(C)c1 | 16.8%
22 | COc1ccc(CN2CC(C(=O)NCCN3CCN(c4ccccc4F)CC3)CC2=O)cc1 (stereo not given) | -22.6%
23 | CN(C)CCN1CCN(c2cc(-c3cccc(Cl)c3)nc3ccnn23)CC1 | -22%

Row | Structure (SMILES) | max response, negative = inhibition
24 | CC(C)Cc1nc(Nc2ccc(S(=O)(=O)N3CCCC3)cc2)c2nnn(Cc3ccccc3)c2n1 | -27.2%
25 | CCN(CC)S(=O)(=O)c1cc([N+](=O)[O-])ccc1N=Nc1c(O)n(C)c2ccccc12 | 3.23%
26 | O=C1CC2(CCCC2)Oc2ccc(Cl)cc21 | 0%
27 | Cc1ccc(C(=O)N2CCN(S(=O)(=O)N3CCOCC3)CC2)cc1 | -16.1%
28 | N#Cc1ccc(CN2CCN(CC(=O)Nc3ccccc3C(=O)NC3CC3)CC2)cc1 | 1.04%
29 | CC1(C)CC(=O)C2=C(C1)N=C1SCCC(=O)N1C2c1ccc(C(F)(F)F)cc1 (stereo not given) | -94.4% (active)
30 | Cc1[nH]c2ccc(C(=O)N3CCN(C)CC3)cc2c1C | -72.7% (active)
31 | CCOc1ccc(NS(=O)(=O)c2ccc(C(=O)NCC3CCCO3)cc2)cc1 (stereo not given) | -69.2% (active)
32 | O=[N+]([O-])c1ccc(N(CCO)Cc2ccccc2)c([N+](=O)[O-])c1 | 5.91%
33 | Cc1ccc(S(=O)(=O)N/N=C\c2cc3c(cc2[N+](=O)[O-])OCO3)cc1 | -4.05%
34 | Cc1ccccc1-c1ccc2c(c1)O[C@@H](CN(C)Cc1ccc(C(=O)O)cc1)[C@@H](C)CN([C@H](C)CO)S2(=O)=O | 17.1%
35 | COc1ccc(-c2ccc(CN3C(CC(C)C)C(=O)N(Cc4cn(CC5CCCCC5)nn4)CCS3(=O)=O)cc2)cn1 (stereo not given) | 0.993%
36 | CN(C)/N=C/c1cc(Cl)cc([N+](=O)[O-])c1O | -79.8% (active)
37 | CCCC/C=C/c1cccc2nncn12 | 11.2%
38 | COc1cccc(-c2cnc3c(NC(C)=O)cc(-c4cccc(NC(C)=O)c4)cn23)c1 | 43.1%
39 | COc1ccccc1N1CCN(Cc2ccc(OC)c3ccccc23)CC1 | -67.7% (active)
40 | O=C(Nc1cccc(Cc2ccccc2)c1)Nc1ccc2nc([C@@H]3O[C@H](CO)[C@@H](O)[C@H](O)[C@H]3O)[nH]c2c1 | 32.8%
41 | O=C(NCc1ccccc1)C1c2ccccc2OCC(=O)N1C1CC1 (stereo not given) | 3.07%
42 | COC(=O)[C@@]12C[C@@H](CC(=O)NCCCCc3ccccc3)C(=O)N(Cc3ccccc3)C1=CCC(C)(C)C2 | -9.89%
43 | CCCCN(C)C(=O)C1CCN(Cc2ccccn2)CC1 | -26.1%
44 | COc1cc(C(=O)NCC(c2ccco2)N2CCCC2)ccc1OCc1ccccc1 (stereo not given) | 4.86%
45 | Cc1ccc(C(=O)N/C(=C/c2ccc(-c3cccc([N+](=O)[O-])c3)o2)C(=O)NCCCN(C)C)cc1 | 10.3%
